# ± gives the standard deviation of the averaged measurements. Whole data set: some 33,000 sequences, median “E-score (rank enrichment, -0.5 to 0.5)” near -0.0068, cut for the highest 2% near 0.24. This excerpt belongs to a sample that is enriched for the highest values.
# Test system: muMax20 (Max(13-93) K31hArg/K57hArg, M65Nle)
# Assay: PBM 8-mer E-score (E-score (rank enrichment, -0.5 to 0.5)); higher = stronger preferential binding
# Procedure: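 Protein binding microarray (universal PBM chip covering all 10-mers in fixed probe flanks) with chemically synthesized human Max(13-93) bHLH-LZ analogs (not full-length Max) bearing noncanonical residues (hArg, Tha, Aib, Nle at 65) and aromatic Cys staples. Read-out per 8-mer (and its reverse complement): E-score (rank-based enrichment, -0.5 to 0.5) and Z-score of median probe intensity.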
row,Sequence,PBM 8-mer E-score
1,AATAAAGG,0.0493 ± 0.095
2,CTATAAAC,0.144 ± 0.0027
3,CCACGGGG,-0.281 ± 0.017
4,TAATGCCA,0.142 ± 0.036
5,ATGGGCGG,0.009 ± 0.039
6,ACAAAGAT,0.137 ± 0.027
7,AACTTCTA,-0.0177 ± 0.042
8,ACCCCGCC,0.27 ± 0.04
9,AACTCCCG,-0.034 ± 0.042
10,CAAGCATA,0.064995 ± 4.9e-05
11,AATTGATG,0.264 ± 0.051
12,ATGTATTA,0.22 ± 0.012
13,ATGCATCG,0.0165 ± 0.083
14,CCCAGTAG,-0.0372 ± 0.037
15,CATGACAA,0.2087 ± 0.00054
16,CCCGTGTC,-0.147 ± 0.032
17,AAACGCGT,0.0946 ± 0.058
18,AAATCAAG,0.141 ± 0.028
19,GTTAACAA,0.17 ± 0.0025
20,GACAATAA,0.216 ± 0.067
21,TGTAATAA,0.189 ± 0.076
22,CCATATAA,0.225 ± 0.044
23,ACGTGGGG,0.16 ± 0.039
24,ATACCATG,0.0838 ± 0.02
25,ATACACAC,0.208 ± 0.053

row,Sequence,PBM 8-mer E-score
1,AAACGAGT,0.044 ± 0.013
2,CACATACC,-0.0465 ± 0.058
3,AGATGTGC,-0.0232 ± 0.13
4,ATATCATG,0.175 ± 0.056
5,AGTAATAA,0.271 ± 0.0094
6,GGCTGACA,-0.104 ± 0.086
7,ACGTGATC,0.286 ± 0.1
8,CCGTGTTA,0.103 ± 0.017
9,AATGCATA,0.171 ± 0.09
10,CAGAACTC,-0.171 ± 0.057
11,TGTGGTAA,0.244 ± 0.067
12,CCACGTGG,0.475 ± 0.032
13,CACGTGCA,0.451 ± 0.049
14,AGGATGCG,-0.118 ± 0.034
15,TAAAAATA,0.131 ± 0.048
16,TGTAAACA,0.237 ± 0.0061
17,CCTATATC,-0.0516 ± 0.071
18,ACTATAGG,0.0643 ± 0.011
19,CTCTAGTA,0.118 ± 0.0018
20,CATCGAGC,-0.0831 ± 0.0056
21,CAAACATG,0.229 ± 0.044
22,GACACTGA,-0.11 ± 0.068
23,ACGTGCTA,0.278 ± 0.041
24,ATGTATTG,0.251 ± 0.048
25,CTGTAGGC,-0.151 ± 0.011

row,Sequence,PBM 8-mer E-score
1,CCCGAATA,-0.0449 ± 0.17
2,CAGCCGTA,-0.128 ± 0.029
3,GGCCACTA,0.0658 ± 0.077
4,GTATGTGA,0.0146 ± 0.021
5,ATTCTTTC,0.176 ± 0.02
6,AAAATCAA,0.0939 ± 0.085
7,GAAGGTGC,-0.0729 ± 0.043
8,AAAGCATG,0.25 ± 0.063
9,CCACAACA,-0.0271 ± 0.0066
10,AAACCCCG,0.193 ± 0.062
11,AATATTTG,0.167 ± 0.11
12,GGGTTCCA,-0.11 ± 0.023
13,TAATTGTA,0.146 ± 0.091
14,CAACTGCC,0.0721 ± 0.014
15,GGTAAGAA,0.0527 ± 0.1
16,AATCACGC,0.196 ± 0.096
17,GAATCAGA,-0.0136 ± 0.14
18,GTACTCCA,-0.0757 ± 0.025
19,AGTGTGTA,0.121 ± 0.0059
20,GCCCACCC,0.294 ± 0.07
21,ATGCAATG,-0.00261 ± 0.02
22,CTCTATGA,-0.000995 ± 0.044
23,CGTCTGGC,-0.194 ± 0.022
24,ATTGCAAA,0.0872 ± 0.083
25,ACATGGTG,0.241 ± 0.053

row,Sequence,PBM 8-mer E-score
1,GAACCCAA,-0.136 ± 0.086
2,ATCAATGA,0.164 ± 0.044
3,GCTAGAGC,-0.122 ± 0.12
4,ATTCGCCA,-0.152 ± 0.018
5,ATCACACG,0.157 ± 0.065
6,TAATATGA,0.221 ± 0.017
7,CCCACGCG,0.246 ± 0.025
8,ATCTACAA,0.126 ± 0.062
9,AAGTGTCG,0.0406 ± 0.12
10,AAGTAGAT,0.0944 ± 0.081
11,AAACATGT,0.331 ± 0.04
12,CTCGCCTC,-0.157 ± 0.053
13,AAGCGAAC,-0.038 ± 0.12
14,ACTGTCTA,0.0515 ± 0.052
15,CCGTGGAC,-0.13 ± 0.12
16,ACAATCAT,0.273 ± 0.042
17,CCACGCGA,0.0738 ± 0.016
18,AGTGTATC,0.123 ± 0.049
19,GCACCCCA,-0.0239 ± 0.0035
20,ACAATAAG,0.21 ± 0.021
21,AGATTGCT,-0.0246 ± 0.009
22,CATGCCAA,0.158 ± 0.078
23,CCCATTAA,-0.0202 ± 0.017
24,GTTTTATA,0.261 ± 0.059
25,TGTAGTAA,0.258 ± 0.033

row,Sequence,PBM 8-mer E-score
1,TCGGCCAA,-0.181 ± 0.076
2,AATACGAA,0.136 ± 0.041
3,ATCACCTC,0.0702 ± 0.029
4,GAAAAGGC,0.3 ± 0.074
5,ATAGAATA,0.245 ± 0.029
6,CAGTAGAC,-0.021 ± 0.044
7,ATATTTTA,0.203 ± 0.0096
8,CCATAACA,0.141 ± 0.035
9,CACAATAA,0.151 ± 0.0047
10,CCATATTA,0.124 ± 0.062
11,AGGGGAAG,-0.0693 ± 0.071
12,ATACAGTA,0.233 ± 0.095
13,GTCCCTCA,-0.00891 ± 0.083
14,TAGATACA,0.143 ± 0.12
15,ATAATTTG,0.167 ± 0.077
16,ATCTCAAG,-0.0469 ± 0.0077
17,CACATGTA,0.347 ± 0.045
18,CACGGGCG,-0.217 ± 0.14
19,AGTAGGAC,0.103 ± 0.047
20,AGAGCAAT,-0.0507 ± 0.013
21,ATAAGGCC,-0.0432 ± 0.14
22,ACACATGA,0.148 ± 0.068
23,CAAACACG,0.292 ± 0.006
24,CAAGTGGG,0.0751 ± 0.013
25,ATTGAAAC,0.154 ± 0.059

row,Sequence,PBM 8-mer E-score
1,ATAAGAAC,0.24 ± 0.081
2,ACCTGTTG,0.112 ± 0.12
3,ATAAATTG,0.157 ± 0.013
4,GTCATAAA,0.193 ± 0.01
5,CTAACTAA,0.00786 ± 0.039
6,AGAACGAG,0.133 ± 0.061
7,ACACATAT,0.184 ± 0.053
8,AATACGAG,0.1434 ± 0.0014
9,GCCCCTAC,0.00167 ± 0.035
10,GTTTGAAA,0.237 ± 0.022
11,GAACTTTA,-0.157 ± 0.037
12,GCTTATTA,0.1783 ± 0.0012
13,AATAATTA,0.26 ± 0.072
14,ATATTGAC,0.0428 ± 0.0027
15,CCATGTTA,0.109 ± 0.039
16,CAATAACG,0.0808 ± 0.07
17,AAACATGG,0.178 ± 0.064
18,CTATCAGC,0.0217 ± 0.00023
19,CGCCGCTA,-0.204 ± 0.0029
20,ACTATATC,0.273 ± 0.02
21,AAAAACGC,0.0604 ± 0.015
22,TATTAAAA,0.226 ± 0.062
23,CTAGAGCC,-0.187 ± 0.036
24,AATATAAA,0.324 ± 0.012
25,CATTGATC,0.196 ± 0.028

row,Sequence,PBM 8-mer E-score
1,ATAAATAC,0.263 ± 0.071
2,AAGCTGAT,0.313 ± 0.042
3,ATATGGGG,0.0664 ± 0.016
4,TAATCTGA,-0.0143 ± 0.051
5,AAACCCAA,0.265 ± 0.0051
6,AGACGGGA,-0.0877 ± 0.053
7,GCGGCTGA,-0.177 ± 0.019
8,ATGCCTCG,0.0473 ± 0.0097
9,AAACTTTA,0.2 ± 0.068
10,GACGTGAA,-0.111 ± 0.032
11,ATCCGCGC,-0.227 ± 0.043
12,CCATGTAC,0.0415 ± 0.16
13,ACCAGCCC,-0.112 ± 0.14
14,CCAGCTAC,-0.139 ± 0.0043
15,CATAAACA,0.252 ± 0.053
16,AAGCACTT,0.132 ± 0.045
17,CCTGTATA,0.116 ± 0.042
18,ATTAATTC,0.219 ± 0.0076
19,GATTGCCA,-0.0436 ± 0.034
20,ACCATGTG,0.359 ± 0.078
21,ATCATACG,0.184 ± 0.071
22,CCTTTACA,0.173 ± 0.094

# From the supplement of paper PMC12636033
